The values that follow come from PubChem BioAssay (NCI).

Among the test systems are SK-MEL-2 melanoma; SN12C renal; UO-31 renal; TK-10 renal; ACHN renal; CAKI-1 renal; A498 renal; CCRF-CEM leukemia; MOLT-4 leukemia; SR leukemia; RPMI-8226 leukemia; OVCAR-8 ovarian; OVCAR-5 ovarian; SK-OV-3 ovarian; IGROV1 ovarian; OVCAR-3 ovarian; HS 578T breast; OVCAR-4 ovarian; NCI/ADR-RES ovarian; EKVX NSCLC.
Common to all, as to experiment: NCI-60 one-dose screen, 48 h (100 = growth as untreated, 0 = no growth, -100 = all killed)
Details in all cases: 10 µM unless noted

About 83,000 compounds went through this panel and 20% of them were active in at least one assay; those are over-represented in the sample as a whole.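 96-well plates, one dose, 48 hours. Percent growth reported; active if below 10.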 Values without a mark were called inactive. Calls of active or inactive are those of the source.

As to `O=C(c1ccccc1)c1cccc(C(Br)Br)c1`, the growth was 74.5% in the experiment on SK-MEL-2 melanoma; 89.7% in the experiment with SN12C renal; 74.1% in the experiment on UO-31 renal; 78.9% with TK-10 renal; 91% in the experiment with ACHN renal; 78.2% in the experiment on CAKI-1 renal. For the same compound, the growth in the experiment with A498 renal is 77.2%; in the experiment on CCRF-CEM leukemia it was 103%; with MOLT-4 leukemia, 81.5%; in the experiment on SR leukemia it was 43.8%; in the experiment with RPMI-8226 leukemia it was 84.4%; in the experiment on OVCAR-8 ovarian, 93.7%. Further, the growth with OVCAR-5 ovarian is 125%; in the experiment with SK-OV-3 ovarian, 94%; in the experiment with IGROV1 ovarian, 70.5%; with OVCAR-3 ovarian it was 97.5%; with HS 578T breast it was 94.5%.
Take `CCN1C(=O)N(CC)C2C1NN=c1s/c(=C\c3ccc(Br)cc3)c(=O)n12` (stereo not given): the growth with SK-MEL-2 melanoma was 24.8%; in the experiment with SN12C renal, 33.9%; in the experiment with UO-31 renal, 35.4%; with TK-10 renal it was 52.7%; in the experiment on ACHN renal, 29.2%; with CAKI-1 renal, 23.8%. Further, the growth is 12.6% in the experiment on A498 renal; 11.4% in the experiment with CCRF-CEM leukemia; 12.6% with MOLT-4 leukemia; 14% in the experiment on SR leukemia; 2.86% (active) in the experiment with OVCAR-8 ovarian; 35.1% with OVCAR-5 ovarian. Moreover, the growth is 65.7% in the experiment with OVCAR-4 ovarian; 16.1% in the experiment with SK-OV-3 ovarian; 13.3% with IGROV1 ovarian; 3.78% (active) in the experiment on OVCAR-3 ovarian; 54% with HS 578T breast; 5.64% (active) in the experiment on NCI/ADR-RES ovarian.
As for `CCN(C(=O)CCl)C(C)(C)C(SSSC(c1ccc(Cl)cc1)C(C)(C)N(CC)C(=O)CCl)c1ccc(Cl)cc1` (stereo not given), the growth is 78.5% in the experiment with SK-MEL-2 melanoma; 88.3% in the experiment with SN12C renal; 66.9% with UO-31 renal; 101% with TK-10 renal; 78.2% with ACHN renal; 29.1% in the experiment with CAKI-1 renal. Further, the growth with A498 renal was 98.8%; with MOLT-4 leukemia, 36.9%; with SR leukemia it was 17.6%; in the experiment with RPMI-8226 leukemia, 51.7%; in the experiment with OVCAR-8 ovarian, 77.9%; in the experiment with OVCAR-5 ovarian, 107%. Besides, the growth is 49.3% with OVCAR-4 ovarian; 87.5% in the experiment with SK-OV-3 ovarian; 74.3% with IGROV1 ovarian; 72.3% with OVCAR-3 ovarian; 92.5% in the experiment on HS 578T breast; 89.8% in the experiment on NCI/ADR-RES ovarian.
`C=C1C(=O)O[C@H]2[C@H]1CC/C(COC(=O)NCc1[nH]nc3ccccc13)=C\CC[C@@]1(C)O[C@@H]21`: the growth is 30.9% in the experiment on SK-MEL-2 melanoma; 35.4% in the experiment with SN12C renal; 71.5% in the experiment on UO-31 renal; -4.85% (active) in the experiment on TK-10 renal; 14.4% with ACHN renal; 16.6% with CAKI-1 renal. Moreover, the growth with A498 renal is 94.3%; in the experiment on CCRF-CEM leukemia it was -6.22% (active); with SR leukemia it was 4.38% (active); in the experiment with RPMI-8226 leukemia it was -10.2% (active); in the experiment on OVCAR-8 ovarian, 35.3%; in the experiment on OVCAR-5 ovarian, 58.5%. Moreover, the growth was 67.9% in the experiment on OVCAR-4 ovarian; 75.6% with SK-OV-3 ovarian; -20.8% (active) in the experiment on IGROV1 ovarian; 5.37% (active) in the experiment with OVCAR-3 ovarian; 62.5% in the experiment with HS 578T breast; 85.7% in the experiment on NCI/ADR-RES ovarian.
For the compound `CCCCCCCCCCCC1=NC(C)(C)CN1CCO`, the growth with SK-MEL-2 melanoma is 87.8%; in the experiment with SN12C renal it was 72.6%; with UO-31 renal, 68.3%; with TK-10 renal it was 92.6%; in the experiment on ACHN renal, 78.2%; with CAKI-1 renal it was 75%. Also, the growth in the experiment with A498 renal was 95.4%; in the experiment on CCRF-CEM leukemia it was 23.5%; in the experiment with OVCAR-8 ovarian, 78.1%; in the experiment with OVCAR-5 ovarian, 92%; in the experiment on OVCAR-4 ovarian, 72.6%; in the experiment on SK-OV-3 ovarian it was 97%. In addition, the growth was 38.5% in the experiment on IGROV1 ovarian, 81% in the experiment on OVCAR-3 ovarian, 59.3% in the experiment with HS 578T breast and 90.3% in the experiment with NCI/ADR-RES ovarian.
On to `O=C1C(Cl)=C(Nc2cccc3ccccc23)C(=O)c2ccccc21`, for which the growth is 79.1% in the experiment on SK-MEL-2 melanoma; 80.1% with SN12C renal; 58.5% in the experiment on UO-31 renal; 95.4% in the experiment on TK-10 renal; 68.2% in the experiment with ACHN renal; 25.4% in the experiment with CAKI-1 renal. Further, the growth is 77.5% in the experiment on A498 renal; 65.4% in the experiment with CCRF-CEM leukemia; 64.9% in the experiment on MOLT-4 leukemia; 51% in the experiment with SR leukemia; 17.8% in the experiment on RPMI-8226 leukemia; 71.5% in the experiment on OVCAR-8 ovarian. The growth in the experiment on OVCAR-5 ovarian was 134%; with SK-OV-3 ovarian, 99.1%; with IGROV1 ovarian it was 58.8%; in the experiment with OVCAR-3 ovarian it was 39%; in the experiment on HS 578T breast, 87.9%; in the experiment with NCI/ADR-RES ovarian it was 81.2%.
With `O=[N+]([O-])c1ccc(N/N=C\c2ccc(O)cc2O)nc1`, the growth in the experiment with SK-MEL-2 melanoma was 28.9%; in the experiment with SN12C renal, 50.9%; in the experiment on UO-31 renal, 28.1%; in the experiment on TK-10 renal, 22.7%; in the experiment with ACHN renal it was 26.8%; in the experiment with CAKI-1 renal it was 4.77% (active). Moreover, the growth with A498 renal is 107%; with CCRF-CEM leukemia, 18.8%; with MOLT-4 leukemia, 13.6%; with SR leukemia, 15.3%; in the experiment on OVCAR-8 ovarian, 25.4%; in the experiment on OVCAR-5 ovarian, 57.9%. Further, the growth with OVCAR-4 ovarian is 40%; in the experiment on SK-OV-3 ovarian it was 25.8%; with IGROV1 ovarian, 28.7%; in the experiment on OVCAR-3 ovarian it was 74.8%; in the experiment with HS 578T breast, 90.8%; in the experiment on NCI/ADR-RES ovarian, 20.6%.
As for `O=C(CC(=O)c1cccc(Cl)c1)c1cccc(Cl)c1`, the growth was 60.4% with SK-MEL-2 melanoma; 20.5% in the experiment with EKVX NSCLC; 23.2% with SN12C renal; 42.7% with UO-31 renal; 31.2% in the experiment with ACHN renal; 23.4% in the experiment with CAKI-1 renal. Moreover, the growth in the experiment on CCRF-CEM leukemia is 11.4%; in the experiment with MOLT-4 leukemia, 21.7%; in the experiment with SR leukemia, 2.96% (active); in the experiment with OVCAR-8 ovarian, 21.9%; in the experiment on OVCAR-5 ovarian, 46.8%; in the experiment on OVCAR-4 ovarian it was 42%. Further, the growth with SK-OV-3 ovarian is 47.5%; with IGROV1 ovarian, 34.1%; in the experiment on OVCAR-3 ovarian, 32%; with HS 578T breast, 73.6%; in the experiment with NCI/ADR-RES ovarian, 8.52% (active).
`COc1ncnc2[nH]cc(CN3CCN(c4ccc(F)cc4)CC3)c12`: the growth in the experiment with SK-MEL-2 melanoma is 103%; with SN12C renal, 102%; in the experiment with UO-31 renal it was 94.3%; in the experiment with TK-10 renal, 90.1%; in the experiment on ACHN renal, 104%; in the experiment with CAKI-1 renal, 98.8%. The growth is 80% in the experiment on A498 renal; 97.1% in the experiment on CCRF-CEM leukemia; 105% in the experiment with MOLT-4 leukemia; 105% in the experiment with SR leukemia; 103% in the experiment on RPMI-8226 leukemia; 100% with OVCAR-8 ovarian. The growth in the experiment with OVCAR-5 ovarian was 102%; with OVCAR-4 ovarian, 115%; in the experiment on SK-OV-3 ovarian, 104%; in the experiment with IGROV1 ovarian it was 102%; in the experiment on OVCAR-3 ovarian, 114%; with HS 578T breast, 97.5%.
As for `CCN(CC)c1ccc(/C=N/NC(=O)C[N+](C)(C)C)cc1`, the growth is 137% with SK-MEL-2 melanoma; 105% with SN12C renal; 108% in the experiment on UO-31 renal; 95.2% with TK-10 renal; 105% in the experiment on ACHN renal; 101% in the experiment on CAKI-1 renal. The growth in the experiment on A498 renal is 92.3%; in the experiment on CCRF-CEM leukemia it was 90.9%; in the experiment on MOLT-4 leukemia, 22.1%; in the experiment on SR leukemia, 16.6%; in the experiment with RPMI-8226 leukemia, 92%; with OVCAR-8 ovarian, 111%. The growth was 102% with SK-OV-3 ovarian; 115% in the experiment on IGROV1 ovarian; 110% in the experiment with OVCAR-3 ovarian; 110% with HS 578T breast; 103% in the experiment on NCI/ADR-RES ovarian.
